assay: E. coli DRC41 culture turbidity changes, primary screen, E. coli filamentation inducer project, strain DRC41, OD650, 48 h (AID 1152);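 further: E. coli MC1000 strain DRC41 lacking acrAB efflux pump and sulA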; conditions: E. coli DRC41 (acrAB sulA), higher = more signal, called active from +8 up or from −8 down

z-score, inactive:
CC(C)=CCN(C(=O)C#Cc1ccccc1)[C@H](CO)c1ccccc1 -4.56, CCCC[C@@H]1C[C@H]1[C@@H](NC(=O)Cc1ccccc1)c1ccc(Cl)cc1 -1.71, O=C1C2C=CC(C(O)c3ccc([N+](=O)[O-])cc3)N(Nc3ccccc3)C2C(=O)N1c1ccccc1 (stereo not given) -1.21, O=C1C2C=CC(C(O)C(c3ccccc3)c3ccccc3)N(Nc3ccccc3)C2C(=O)N1c1ccccc1 (stereo not given) -0.606, CC(C)CNC(=O)[C@@]1(C)c2ccccc2C(=O)N(Cc2cc(F)cc(C(F)(F)F)c2)[C@H]1c1ccc(CO)cc1 -0.144, Cc1c(NC(=O)/C(C#N)=C/c2ccc(Cl)cc2)c(=O)n(-c2ccccc2)n1C 0.764, CN1C(=O)[C@]2(CCS(=O)(=O)c3ccccc3)N=C(c3ccc(OCCCO)cc3)O[C@@H]2c2ccccc21 -1.06, COc1cccc(C[C@H]2C[C@@H](CO[Si](C(C)C)(C(C)C)C(C)C)N3C(=O)[C@@]4(C(C)=O)O[C@@]23[C@@H]2C(=O)N(C)C(=O)[C@@H]24)c1 -0.848, CC(=O)n1cc(C(O)C2C=CC3C(=O)N(c4ccccc4)C(=O)C3N2Nc2ccccc2F)c2ccccc21 (stereo not given) 0.506, CC=CC(O)C1C=CC2C(=O)N(C)C(=O)C2N1NC(=O)OC(C)(C)C (stereo not given) -1.06
